# From PubChem BioAssay (Tox21)
# Results filed as inconclusive are left out. Where a call stands in place of a potency, no number is given. Activity calls are given as the source filed them. Unless noted, calls follow the shape of the dose curve; as a rule, active = well fitted curve in the direction sought with a large enough effect in the repeat runs; inconclusive = weak or mixed curves; inactive = no such curve, though single readings can be large; an effect the other way counts as inactive or inconclusive.
# Legend:
# [1] = qHTS assay to identify small molecule agonists of the RXR signaling pathway - cell viability counter screen (AID 1159529); also: nearly all actives have a fitted effect of over 50% in size; also: potency is read from the fitted curve at half-maximal effect
# Method in brief: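 Cell viability is measured by CellTiter-Glo luminescence, 30 min at room temperature, in wells already read for beta-lactamase. Engineered HEK 293T cells (RXR-alpha-UAS-bla) are dosed 16 hr at 37 C. Tetraoctyl ammonium bromide serves as positive control.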
# [2] = qHTS assay to identify small molecule antagonists of the retinoic acid receptor (RAR) signaling pathway (AID 1159552; also: nearly all actives have a fitted effect of over 50% in size; also: potency is read from the fitted curve at half-maximal effect)
# Method in brief: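 Quantitative HTS in C3RL4 RARE-luciferase reporter cells. Compounds were added with 1 uM (final) retinol; luminescence was read after 6 hr.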
# [3] = qHTS assay to identify small molecule agonists of the retinoic acid receptor (RAR) signaling pathway (AID 1159553); settings: C3RL4 RARE luciferase reporter, agonist, 6 h; activation: at 73.3 µM (top of the series); also: potency is read from the fitted curve at half-maximal effect
# Method in brief: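 Luminescence from a RARE-driven luciferase reporter in C3RL4 cells served as the read-out, measured after 30 min with detection reagent at room temperature. Compounds in DMSO were applied for 6 hr at 37 C following overnight seeding.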
# [4] = qHTS assay to identify small molecule antagonists of the retinoid acid receptor (RAR) signaling pathway - cell viability counter screen (AID 1159551); also: nearly all actives have a fitted effect of over 35% in size
# Method in brief: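 Luminescent ATP quantitation (CellTiter-Glo) gave cell viability in C3RL4 cells exposed to test chemicals for 6 h at 37 C alongside 1 uM final retinol.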
# [5] = qHTS assay to identify small molecule antagonists of the estrogen related receptor (ERR) signaling pathway - cell viability counter screen (AID 1224818);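 also: viability measured after 17.5 h of compound exposure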
# Method in brief: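 Multiplexed counter screen to separate cytotoxic compounds from true ERR modulators. ERR cells received DMSO-dissolved compounds after a 6 h pre-incubation, were exposed 17.5 h at 37 C, then assayed with CellTiter-Fluor fluorescence.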
# [6] = qHTS assay to identify small molecule antagonists of the estrogen related receptor (ERR) signaling pathway (AID 1224819;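 also: luminescence from an ERR-driven luciferase reporter measured with One-Glo reagent; nearly all actives have a fitted effect of over 50% in size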)
# Method in brief: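 Seed ERR cells 2,000/well; rest 6 h at 37 C/5% CO2; pin compounds in DMSO; incubate 18 h at 37 C; add One-Glo; wait 30 min at room temperature; measure luminescence.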
# [7] = qHTS assay to identify small molecule agonists of the estrogen related receptor (ERR) signaling pathway (AID 1224820)
# Method in brief: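 ERR reporter cell line (from NTP), 2,000 cells/well, incubated 6 h before compound addition, then 18 h at 37 C. Luminescence measured 30 min after One-Glo reagent at room temperature.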
# [8] = system: estrogen-related receptor alpha (ERRalpha) with PGC-1alpha coactivator, human; assay: qHTS assay to identify small molecule antagonists of the estrogen related receptor signaling pathway with the pleiotropic PPARgamma coactivator (PGC) (AID 1224821; calls by dose curve;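 also: lower luminescence signal means antagonism of PGC/ERR signalling; nearly all actives have a fitted effect of over 50% in size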)
# Method in brief: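 PGC/ERR reporter cell line, plated 6 h before compound addition, then exposed 18 h at 37 °C. Luciferase activity read by luminescence 30 min after One-Glo addition; decrease indicates antagonism.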
# [9] = qHTS assay to identify small molecule antagonists of the estrogen related receptor signaling pathway with the pleiotropic PPARgamma coactivator (PGC) cell viability counter screen (AID 1224822;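 also: viability read after 17.5 h compound exposure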)
# Method in brief: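 Cells: PGC/ERR, 2,000/well, 1536-well format. Pre-incubation 6 h, 37 C/5% CO2. Compound exposure 17.5 h, 37 C. Detection: CellTiter-Fluor, 30 min, fluorescence.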
structure (smiles),measurement,setting,value
CC(=O)c1ccc([N+](=O)[O-])cc1,Potency,[1],inactive
same,Potency,[2],inactive
same,Potency,[3],inactive
COc1ccccc1N1CCN(CCCCNC(=O)c2ccc(-c3ccc(C(C)=O)cc3)cc2)CC1,Potency,[1],inactive
same,Potency,[2],inactive
same,Potency,[3],inactive
CC/C=C1/OC(=O)c2ccccc21,Potency,[4],inactive
same,Potency,[2],inactive
CN1C(=O)N(c2ccccc2Br)Cc2cnc(Nc3ccc4c(c3)OCC(CO)O4)nc21 (stereo unspecified),Potency,[1],0.245 µM (active)
same,Potency,[3],inactive
COC(=O)[C@H]1[C@H]2C[C@@H]3c4[nH]c5cc(OC)ccc5c4CCN3C[C@H]2C[C@@H](OC(=O)/C=C/c2ccc(O)c(OC)c2)[C@@H]1OC,Potency,[4],inactive
COC(=O)C1=C(C)NC(C)=C(C(=O)O[C@@H]2CCCN(Cc3ccccc3)C2)[C@@H]1c1cccc([N+](=O)[O-])c1,Potency,[4],inactive
CCC(C)COC(C)=O (stereo unspecified),Potency,[1],inactive
same,Potency,[2],inactive
same,Potency,[3],inactive
COc1ccccc1NC(=O)c1cc2ccccc2cc1O,Potency,[4],inactive
same,Potency,[2],inactive
CC1(C)[C@H](C(=O)O)N2C(=O)C[C@H]2S1(=O)=O,Potency,[1],inactive
same,Potency,[2],inactive
same,Potency,[3],inactive
C[C@@H](O[C@H]1OCCN(Cc2n[nH]c(=O)[nH]2)[C@H]1c1ccc(F)cc1)c1cc(C(F)(F)F)cc(C(F)(F)F)c1,Potency,[1],19 µM (active)
same,Potency,[2],26.6 µM (active)
OCCN1CCN(CCCN2c3ccccc3Sc3ccc(Cl)cc32)CC1,Potency,[1],16.9 µM (active)
same,Potency,[2],29.8 µM (active)
same,outcome,[5],inactive
same,outcome,[6],inactive
same,outcome,[7],inactive
same,outcome,[8],inactive
same,outcome,[9],inactive
NNC(=O)CP(=O)(c1ccccc1)c1ccccc1,Potency,[1],inactive
same,Potency,[2],inactive
same,Potency,[3],inactive
COc1cc(N)c(Cl)cc1C(=O)NC1CCN(CCCOc2ccc(F)cc2)CC1OC (stereo unspecified),Potency,[1],inactive
same,Potency,[2],inactive
same,Potency,[3],inactive
CCCCCCCCC(CCCCCC)C(=O)O (stereo unspecified),Potency,[4],inactive
CCOc1ccccc1O[C@H](c1ccccc1)[C@H]1CNCCO1,Potency,[4],inactive
Cc1ccccc1S,Potency,[4],inactive
CC1CC(C)C(=O)C1=O (stereo unspecified),Potency,[4],inactive
Oc1ccc(Cl)c2cccnc12,Potency,[4],inactive
same,Potency,[2],inactive
Oc1c(I)cc(I)c2cccnc12,Potency,[4],inactive
same,Potency,[2],inactive
CC1(CN2CCC(n3c(=O)[nH]c4ccccc43)CC2)OCc2ccccc2-n2cccc21 (stereo unspecified),Potency,[4],inactive
same,Potency,[2],29.8 µM (active)
same,Potency,[3],inactive
COC(=O)CS,Potency,[3],inactive
C=CC(=O)OCC1CC2CC1C1CCC(COC(=O)C=C)C21 (stereo unspecified),Potency,[2],8.63 µM (active)
Cc1cccc(N(C)C(=S)Oc2ccc3c(c2)CCC3)c1,Potency,[4],inactive
same,Potency,[2],inactive
same,Potency,[3],inactive
CCC(C)COC(=O)CC(C)C (stereo unspecified),Potency,[4],inactive
same,Potency,[2],inactive
same,Potency,[3],inactive
CN(C)CCC=C1c2ccccc2C=Cc2ccccc21,Potency,[3],inactive
same,outcome,[5],inactive
same,outcome,[6],inactive
same,outcome,[7],inactive
same,outcome,[8],inactive
c1cc(N(CC2CO2)CC2CO2)ccc1Cc1ccc(N(CC2CO2)CC2CO2)cc1 (stereo unspecified),Potency,[4],inactive
same,Potency,[2],inactive
same,Potency,[3],30.6 µM (active)
c1ccc2c(c1)CCc1ccccc1N2,Potency,[4],inactive
same,Potency,[2],inactive
same,Potency,[3],inactive
C[C@@H]1CN(CCCn2c3ccccc3c3ccccc32)C[C@H](C)N1,Potency,[2],33.5 µM (active)
O=C1Cc2ccccc2N1c1c(Cl)cccc1Cl,Potency,[4],inactive
same,Potency,[2],inactive
same,Potency,[3],inactive
O=[N+]([O-])c1cc(C2CCCCC2)c(O)c([N+](=O)[O-])c1,Potency,[4],inactive
same,Potency,[3],inactive
